In the supplement of paper PMC6555819:

system: RARg:RXRa (NR concentration 270 nM, RXRa partner concentration 90 nM); assay: PBM binding z-score (relative to random genomic background probes); higher = stronger binding; sequences stand for … in GC…GCGATTGACAGCGTAGAATGAAGG
How it was run: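 Ligand-free nuclear receptor dimers were applied to custom Agilent 4×180K protein-binding microarrays whose double-stranded probes carried direct-repeat seeds, single-nucleotide variants, half-site ablations and random human genomic background sequences in 34-nt variable regions. Incubation lasted 1 h. Binding z-scores were computed against the random background probes from regression-normalized fluorescence.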

Sequence | PBM binding z-score
CGAGACAGGTGAAAGGTAACTCAGTCTGGTACGC | 1.2
TGAATGAGGTTATAAGAGCAGGGAACGTTGCAAA | 1.47
CCTGCTAGGTGATGGTCAGCTAATCTACAGTATG | -0.189
TCTGCTAGGTCAGTTGGTCAACTAACGAGCTGCC | 2.82
TCATGTAGATCAATAGAGGTTAAGAAAGTGCGCT | 0.871
TGAATGAGGTTAGAAGATCAGGGAACGTTGCAAA | 0.98
CCGACAGGGGCAGAAAGGTTACCATACCATCCGG | 1.84
CCGGCTGGGGCAAGGTTACCATAACGCACAGCCA | 1.14
TTACCAAGGTGTGCTGAGGTCGTTGATCCAACTC | 0.184
GGAACGAAGGCAAGTTGATAGCAGAGTTTGATGG | -0.376
ATATGCAGGTTACATCCGGGTCATTCAGGCTATG | 4.04
CCTACTGGGCCACGAAAGTTCATTGATTCAGTGA | 2.04
ATATGTAGGTTGCATCCGGGTCATTCAGGCTATG | 2.04
TCTTATAGGTAATACAGGTGAAAGTCGGCATCTA | 0.769
TCGAGTAGGTTAGTCGAGGCATTCAGCCAACATA | -0.298
CCAAGTAGGTTATGGGGCATTCAGGCAACGGTGA | 0.634
ATTTGTAGGTTAAGGGTCATTCAGGTTGGTTCGC | 5.34
TCTTGTAGATCAAGCAGATTAAGAAAGCCTGAGT | -0.157
GTACCAAGGTGAATAGGTCGATGATGAGTAGGCG | 2.49
CATACAGGATCAGCTAGGCCAGAGTAGGGACGGC | -0.112

Sequence | PBM binding z-score
ACAGACAGGTGAGTGAATGTAACTCAGCTGGACG | 0.386
TGAATGAGGTTAAAGATCATGGAACGTGGCGTCG | 2.46
CAAACTAGGACACAGAGGTCAAAGTCCGTGCGTA | 5.54
CGTCCAAGGTGAATGCTAGGTCAGTGAAAGCATT | 3.71
TTTTGTAGATCAGCAGGTTAAGAAAGCTGGCCAA | -0.111
TGAATGAGGTTAGAGATCAGGGAACGTGGCGTCG | 1.04
TCATATAGGTAAATGCCAGGTGAAAGTCCGATCT | 0.611
CCTACTGGGCCACAAAAGGTCATTGATTCAGTGA | 4.47
CATACTGGGCCATCAGGTCATTGATATCAACGTT | 2.53
ATATGTAGGTTACATCCGCGTCATTCAGGCTATG | 0.929
GCAGACAGGTGAAACGCAGGTAACTTAGGGTGGC | 0.872
ATATGTAGGTTAGCTGGGGTCTTTCAGACTAGGC | 0.713
GCTTGTAGATCAATGTTAAGAAAGACTAAGCTAA | -0.411
ACCCGGAGGACAAAGGTCAGAGCTACGCCAGTGA | 6.15
ACTTACGGGTCAACGATGTTATAGCACGCGTATA | 5.25
CCTACTGGGCCACGAAAGATCATTGATTCAGTGA | -0.154
CCTACTGGGCCATCAGGTCCTTGATATCAACGTT | -0.0484
GCTTCTAGATCAAGGTTAAGAAAGACTAAGCTAA | 0.25
CAAACTAGGTCACCGGAAGCTCAAAGTCCGCATG | 4.84
CGTCAAAGTTCAACTAAGGGAACGTAAAGCACGC | 5.85
